The campaign covered roughly 340,000 compounds. About 2,800 (0.82%) were called active.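 How the source made its calls: active means B-score under library mean minus 4 SD, starting fluorescence ratio at most library mean plus 5 SD; inactive means the rest.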 This excerpt belongs to a sample that is enriched for actives.
target: Potassium channel subfamily K member 3 (Homo sapiens) (UniProt O14649); experiment: blockers of TASK1 two-pore potassium channel – CHO cells, FluxOR thallium flux, B-score, primary screen (AID 602410); conditions: CHO-KCNK3 thallium flux, FluxOR fluorescence, at 10 µM; hits give low values;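 on B-score: more negative B-score means stronger inhibition of thallium flux through KCNK3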
Sequence (O14649 whole entry, looked up): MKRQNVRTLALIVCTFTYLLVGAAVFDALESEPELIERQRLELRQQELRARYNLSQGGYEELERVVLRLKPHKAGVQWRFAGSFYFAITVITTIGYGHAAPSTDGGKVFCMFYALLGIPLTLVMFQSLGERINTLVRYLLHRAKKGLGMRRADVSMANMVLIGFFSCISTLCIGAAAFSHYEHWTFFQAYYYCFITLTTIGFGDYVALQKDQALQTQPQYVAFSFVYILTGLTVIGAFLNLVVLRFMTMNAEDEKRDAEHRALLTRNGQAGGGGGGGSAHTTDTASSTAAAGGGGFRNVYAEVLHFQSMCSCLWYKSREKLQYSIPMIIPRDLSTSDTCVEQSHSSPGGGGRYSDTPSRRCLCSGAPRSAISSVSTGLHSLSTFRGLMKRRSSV

| Compound | B-score |
| --- | --- |
| CCCCC(=O)N/N=C/c1c(O)n(CC)c(=S)n(CC)c1=O | inactive |
| COc1ccc(C(=O)C2CCCN(Cc3ccc(C)s3)C2)cc1OC (stereo not given) | inactive |
| CCC(=NCCCO)c1c(O)n(-c2ccc(OC)cc2)c(=O)[nH]c1=O | inactive |
| CCOC(=O)C1SC2(C(F)(F)C(F)F)CC1(O)c1c(c(OC)c3occc3c1OC)O2 (stereo not given) | -10.9 (active) |
| CCCCn1c(O)c(C(CC)=NCc2ccco2)c(=O)[nH]c1=O | inactive |
| CCOC(=O)C(O)(c1ccc(N=Cc2ccccc2O)c(C)c1)C(F)(F)F (stereo not given) | inactive |
| CC12CN3CC(C)(CN(C1)C3c1cccs1)C2 (stereo not given) | inactive |
| CCCCCCN=C(CC)c1c(O)n(CCCC)c(=O)[nH]c1=O | -9.07 (active) |
| COc1ccc(Br)cc1CNCCc1cccc(Cl)c1 | inactive |
| Oc1cc2c(cc1CN1CCN(c3ccccc3)CC1)OCO2 | inactive |
| CCN1CCN(Cc2cc(OC)c3c(c2)OCO3)CC1 | inactive |
| CC(C)c1c(CN(C)C(C)Cc2ccccc2)n(C)n(-c2ccccc2)c1=O (stereo not given) | inactive |
| COc1ccccc1C1=NCc2nnc(CSC)n2-c2ccc(Cl)cc21 | -9.71 (active) |
| Cc1cc(C(=O)OCC(=O)Nc2c(F)cccc2F)c(C)n1C1CC1 | inactive |
| CNCC(O)c1cc(F)c(OCc2ccccc2)c(OCc2ccccc2)c1F (stereo not given) | inactive |

Reference: PubChem BioAssay AID602410 (Johns Hopkins Ion Channel Center, 2012)
